Experimental data from PubChem BioAssay (NCI).
About 83,000 compounds went through this panel and 20% of them were active in at least one assay; those are over-represented in the sample as a whole.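 Growth was measured after 48 h exposure to one concentration of compound in 96-well plates. Values under 10 count as active.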 A number with no mark means an inactive call. Calls of active or inactive are those of the source.

Legend:
Assay in all cases: NCI-60 one-dose screen, 48 h (100 = growth as untreated, 0 = no growth, -100 = all killed)
Settings in all cases: 10 µM unless noted
T-47D breast = test system: T-47D breast
MDA-MB-435 melanoma = test system: MDA-MB-435 melanoma
SW-620 colon = test system: SW-620 colon
MCF7 breast = test system: MCF7 breast
HCT-116 colon = test system: HCT-116 colon
HCC-2998 colon = test system: HCC-2998 colon
KM12 colon = test system: KM12 colon
MDA-MB-468 breast = test system: MDA-MB-468 breast
BT-549 breast = test system: BT-549 breast

Row | Structure (SMILES) | growth (T-47D breast) | growth (MDA-MB-435 melanoma) | growth (SW-620 colon) | growth (MCF7 breast) | growth (HCT-116 colon) | growth (HCC-2998 colon) | growth (KM12 colon) | growth (MDA-MB-468 breast) | growth (BT-549 breast) [%]
1 | COc1ccc(C(=O)Nc2n[nH]c(Nc3ccccc3)c2C#N)cc1 | 113% | 118% | 102% | 94.8% | 105% | 120% | 112% | 112% | 
2 | O=C(Cn1c(/C=C/c2cccc([N+](=O)[O-])c2)nc2ccccc2c1=O)Nc1ccccc1 | 82.6% | 94.3% | 91.2% | 42.2% | 57.6% | 120% | 74.6% | 98.9% | 
3 | CN1CCN(c2ccc3c(c2)nc(NNC(=O)c2ncccn2)c2cccn23)CC1 | -22.3% (active) | -45.7% (active) | -6.01% (active) | -17.6% (active) | 0.844% (active) | -87.7% (active) | -14.2% (active) | -42.8% (active) | 
4 | COc1ccc(C(=O)/C=C/c2cccc3ccccc23)cc1S(N)(=O)=O | -2.6% (active) | 5.32% (active) | -16.1% (active) | -60.3% (active) | -91.9% (active) | -70.2% (active) | -61.2% (active) | -55.7% (active) | 
5 | NS(=O)(=O)c1ccc(-n2cc(-c3cccc(NC(=O)c4cc(N5CCOCC5)cc(C(F)(F)F)c4)c3)nn2)cc1 | 47% | 85.9% | 105% | 72.9% | 87.2% | 88.1% | 79% | 69.4% | 
6 | C[C@H]1CN(C(=O)c2ccc3c(NNC(=O)c4ccncn4)nc4cc(F)c(F)cc4n23)CCN1 | 21.3% | 37.4% | 38% | 17.4% | 21.7% | 61.7% | 37% | 7.53% (active) | 
7 | CCCCCCCCc1ccc(S(=O)(=O)Nc2ccc(CC)cc2C(=O)O)cc1 | 76.6% | 101% | 103% | 86% | 87.7% | 113% | 97.7% | 82.2% | 
8 | CC(=O)NNc1ccc2nnc(-c3ccccc3)n2n1 | 105% | 103% | 90.6% | 94.8% | 107% | 100% | 104% | 101% | 
9 | O=C1C(=Nc2ccc(F)c(Cl)c2)c2cccc3cccc1c23 | 45.3% | -42% (active) | 35.8% | 16.1% | 19% | 108% | 55% | 88.4% | 
10 | COc1ccc(C(=O)/C=C/c2c(F)cccc2Cl)cc1S(N)(=O)=O | -5.64% (active) | 6.73% (active) | 4.6% (active) | -4.58% (active) | -89.6% (active) | -46.2% (active) | -41.1% (active) | -3.57% (active) | 
11 | CCOC(=O)COc1c(OC)c(OC)cc2oc(-c3cccc(C(=O)Nc4ccc(Cl)cc4)c3)cc(=O)c12 | 47.5% | -11.8% (active) | 37.6% | 15.7% | 22.7% | 76% | 16.2% | 68% | 
12 | O=C(NNc1nc2cc(F)ccc2n2c(CN3CCCCC3)ccc12)c1cnccn1 | -61.5% (active) | -46.3% (active) | 2.86% (active) | -55.9% (active) | -86.9% (active) | -65.2% (active) | -29.8% (active) | -62.8% (active) | 
13 | COc1ccc(NC(=O)Cn2c(/C=C/c3cccc([N+](=O)[O-])c3)nc3ccccc3c2=O)cc1 | 69.2% | 99.8% | 92.6% | 46.8% | 55.4% | 112% | 77.5% | 83.6% | 
14 | C#CCOc1cc(N(CC)CC)ccc1C(C(=O)NC(C)(C)C)N(C(=O)C1CCc2cc(F)ccc2O1)c1ccccc1Br (stereo not given) | 55.6% | 50.6% | 59.2% | 28.7% | 27.5% | 93.5% | 40.4% | 38.2% | 
15 | Cc1ccc2c(c1)nc(-c1ccccc1)n2CC(=O)N=Nc1c(O)[nH]c2ccc(Br)cc12 | -46% (active) | -33.4% (active) | 2.54% (active) | -69.7% (active) | -91.7% (active) | -72% (active) | -46% (active) | -78.4% (active) | 
16 | COc1ccc(C(=O)/C=C/c2ccccc2Cl)cc1S(N)(=O)=O | 106% | 117% | 107% | 96.2% | 106% | 114% | 111% | 109% | 

Row | Structure (SMILES) | growth (T-47D breast) | growth (MDA-MB-435 melanoma) | growth (SW-620 colon) | growth (MCF7 breast) | growth (HCT-116 colon) | growth (HCC-2998 colon) | growth (KM12 colon) | growth (MDA-MB-468 breast) | growth (BT-549 breast) [%]
17 | COc1ccccc1C(=O)NN1C(=O)/C(=C/C2=Cc3ccccc3OC2)SC1=S | 104% | 110% | 114% | 92.9% | 95.7% | 117% | 99.5% | 115% | 
18 | COc1ccc(-c2nnc3ccc(N/N=C/c4ccc(O)cc4)nn23)cc1 | 45.4% | 45.8% | 67.1% | 13.2% | 27.3% | 14.9% | 28.5% | 48.2% | 
19 | O=C(NNc1nc2cc(F)ccc2n2c(CN3CC4CNCC4C3)ccc12)c1ccncn1 (stereo not given) | 12.4% | 32.1% | 31.3% | 14.7% | 14.7% | 56.7% | 27.9% | -3.86% (active) | 
20 | Cc1cc(C)n(-c2ccc3nnc(-c4ccccc4)n3n2)n1 | 95.5% | 106% | 103% | 89.9% | 106% | 103% | 97.4% | 97% | 
21 | O=C(Nc1ccc(C(F)(F)F)cc1)Nc1ccc2oc(=O)ccc2c1 | 19% | 24.1% | 31.2% | 2.63% (active) | 8.31% (active) | 32.5% | 16% | 5% (active) | 
22 | CC(=O)c1c(N)c(C#N)cn1-c1ccc(Cl)cc1Cl | 95.1% | 102% | 102% | 100% | 99.1% | 114% | 95.8% | 97.1% | 
23 | COc1cc2oc(-c3cccc(NC(=O)[C@H](Cc4ccccc4)NC(=O)OC(C)(C)C)c3)cc(=O)c2c(OC)c1OC | 38.7% | 61.9% | 43.3% | 22.1% | 15.1% | 69.6% | 19.5% | 41.8% | 
24 | COc1ccccc1/C=C/C(=O)c1ccc(OC)c(S(N)(=O)=O)c1 | 17% | 27.2% | 20.5% | 8.25% (active) | 5% (active) | 29.5% | 6.73% (active) | 20.7% | 
25 | COc1cc(OC)cc(C(=O)Nc2cccc(-c3cn(-c4ccc(S(N)(=O)=O)cc4)nn3)c2)c1 | 87.8% | 97.2% | 99.6% | 77.3% | 94% | 107% | 87.9% | 95.4% | 
26 | CC(=O)N1CCN(Cc2ccc3c(NNC(=O)c4cnccn4)nc4cc(F)ccc4n23)CC1 | 16.4% | 37.4% | 38.8% | 16.4% | 19.5% | 61.3% | 32.6% | 6.88% (active) | 
27 | CCCCCCCCc1ccc(C(=O)Nc2cccc(P(=O)(O)O)c2)cc1 |  | 103% | 100% | 91.8% | 94.3% | 114% | 103% |  | 110
28 | COc1ccc(NC(=O)Cn2c3c(sc2=O)[C@H]2[C@@H](O)[C@@H](O)[C@H](O)[C@@H]2CS3)cc1 | 100% | 101% |  | 93.8% | 103% | 114% | 102% | 107% | 
29 | CN1CCN(c2ccc3c(c2)nc(NNC(=O)c2cnccn2)c2cccn23)CC1 | -55.6% (active) | 5.71% (active) |  | -39.1% (active) | -52.1% (active) | -44.5% (active) | 1.89% (active) | -42.2% (active) | 
30 | CSc1ccc(C(=O)Nc2ccc3nnn(/C(C#N)=C/c4ccccn4)c3c2)cc1 | -45.3% (active) | -20.9% (active) |  | -79% (active) | -5.03% (active) | -76.3% (active) | -57.1% (active) | -69.1% (active) | 
31 | N#Cc1c(-c2cccc(O)c2O)cc(-c2ccc3ccccc3c2)[nH]c1=O | 68.9% | 72% |  | 59.8% | 34.5% | 74.3% | 19.5% |  | 
32 | Nc1nc(-c2ccccc2)c(N=Nc2ccc(Cl)cc2[N+](=O)[O-])s1 | 61.2% | 105% | 102% | 60.3% | 97.1% | 102% | 102% | 89.7% | 
